# Results filed as inconclusive are left out. Where a call stands in place of a potency, no number is given. Calls of active or inactive are those of the source. Unless noted, calls follow the shape of the full dose curve.
# Experiments:
# [1] = biological target: Estrogen receptor beta (Homo sapiens) (UniProt Q92731); experiment: qHTS assay to identify small molecule agonists of the estrogen receptor beta (ER-beta) signaling pathway (AID 1259377; active = well fitted activation curve with a large enough effect in the signal ratio in the repeat runs, not every such curve was filed as active; the % refers to the signal ratio)
# In short: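 ER-beta-UAS-bla HEK293T cells in medium with 2% charcoal-stripped FBS were exposed to compounds for 16 h at 37C. Beta-lactamase reporter activity was read as fluorescence after 2 h with LiveBLAzer B/G FRET substrate at room temperature.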
# [2] = biological target: Estrogen receptor beta (Homo sapiens) (UniProt Q92731); experiment: qHTS assay to identify small molecule antagonists of the estrogen receptor beta (ER-beta) signaling pathway (AID 1259378; active = well fitted inhibition curve with a large enough effect in the signal ratio in the repeat runs, not every such curve was filed as active; the % refers to the signal ratio)
# In short: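 ER-beta-UAS-bla HEK293T cells in 2% charcoal-stripped FBS medium treated with compound plus 1nM final 17-beta-estradiol for 16 hr at 37C. Beta-lactamase reporter read by FRET substrate fluorescence after 2 hours at room temperature.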
# [3] = qHTS assay to identify small molecule agonists of the androgen receptor (AR) signaling pathway in the presence of an antagonist - cell viability counter screen (AID 1259379; active = well fitted curve in the direction sought with a large enough effect in the repeat runs; an effect the other way counts as inactive or inconclusive; also: nearly all actives have a fitted effect of over 25% in size; also: potency is read from the fitted curve at half-maximal effect)
# In short: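 In MDA-kb2 cells (human breast carcinoma, MMTV-luciferase), compounds at 15 concentrations plus 3.0uM nilutamide; 16 hr, 37C, 0% CO2; CellTiter-Fluor fluorescence read for viability.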
# [4] = qHTS assay to identify small molecule agonists of the estrogen receptor beta (ER-beta) signaling pathway - cell viability counter screen (AID 1259380; active = well fitted curve in the direction sought with a large enough effect in the repeat runs; an effect the other way counts as inactive or inconclusive; also: nearly all actives have a fitted effect of over 30% in size; also: potency is read from the fitted curve at half-maximal effect)
# In short: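 Viability of ER-beta-UAS-bla HEK293T cells was determined by CellTiter-Glo luminescence following 16 hr treatment with test compounds at 37C.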
# [5] = qHTS assay to identify small molecule antagonists of the estrogen receptor beta (ER-beta) signaling pathway - cell viability counter screen (AID 1259382; active = well fitted curve in the direction sought with a large enough effect in the repeat runs; an effect the other way counts as inactive or inconclusive; also: series mostly up to about 92 µM; nearly all actives have a fitted effect of over 55% in size)
# In short: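 Tox21 10K library tested in qHTS format on ER-beta-bla HEK293T cells stimulated with 1nM E2; 16 hr treatment at 37C. Same-well CellTiter-Glo luminescence served as the cell viability measure.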
# [6] = qHTS assay to identify small molecule agonists or antagonists of the thyroid stimulating hormone receptor (TSHR) signaling pathway - wild type cell line counter screen (AID 1259384)
# In short: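 Wild-type Hek293 cells, 800/well, 18 h at 37C, then compound with Ro20-1724 for 30 min RT. cAMP by HTRF (cAMP-d2/anti-cAMP cryptate), 1 h RT, fluorescence read. 15 concentrations, triplicates.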
# [7] = biological target: Thyrotropin receptor (Homo sapiens) (UniProt P16473); experiment: qHTS assay to identify small molecule antagonists of the thyroid stimulating hormone receptor (TSHR) signaling pathway (AID 1259385); also: nearly all actives have a fitted effect of over 20% in size
# In short: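 TSHR-HEK293 cells (800/well) plated 18 h, then compounds with Ro20-1724 and TSH at 1.5 ng/mL final, 30 min at room temperature. cAMP quantified by HTRF (cAMP-d2/anti-cAMP-cryptate, 1 h); 15 concentrations in triplicate.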
# [8] = qHTS assay to identify small molecule agonists of the estrogen receptor alpha (ER-alpha) signaling pathway in the presence of an antagonist - cell viability counter screen (AID 1259386; active = well fitted curve in the direction sought with a large enough effect in the repeat runs; an effect the other way counts as inactive or inconclusive;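 also: cells exposed to compounds for 22 h at 37 °C before the viability read; nearly all actives have a fitted effect of over 30% in size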; also: potency is read from the fitted curve at half-maximal effect)
# In short: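 Fluorescent CellTiter-Fluor viability signal from VM7Luc4E2 cells, with the reagent added during the final hour of a 22hr compound exposure at 37C in the presence of 10.0nM ICI-182,780.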
# [9] = biological target: Progesterone receptor (Homo sapiens) (UniProt P06401); experiment: qHTS assay to identify small molecule agonists of the progesterone receptor (PR) signaling pathway (AID 1346784); also: nearly all actives have a fitted effect of over 30% in size
# In short: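 PR-UAS-bla HEK 293T cells (beta-lactamase reporter under UAS) in 2% charcoal-stripped FBS, dosed with 23 nL compound after 6 hr, incubated 16hr at 37C. LiveBLAzer B/G FRET substrate added, fluorescence read after 2 hours.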
# [10] = biological target: Progesterone receptor (Homo sapiens) (UniProt P06401); experiment: qHTS assay to identify small molecule antagonists of the progesterone receptor (PR) signaling pathway (AID 1346795; active = well fitted inhibition curve with a large enough effect in the signal ratio in the repeat runs, not every such curve was filed as active; the % refers to the signal ratio; also: potency is read from the fitted curve at half-maximal effect)
# In short: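 PR-UAS-bla HEK293T cells with beta-lactamase reporter under UAS control, in 2% charcoal-stripped FBS, treated with compounds plus 1 nM promegestone (R5020, final) for 16 hr at 37C. Read-out: FRET beta-lactamase substrate fluorescence after 2 hr at room temperature.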
# [11] = qHTS assay to identify small molecule antagonists of the progesterone receptor (PR) signaling pathway - cell viability counter screen (AID 1346798; active = well fitted curve in the direction sought with a large enough effect in the repeat runs; an effect the other way counts as inactive or inconclusive; also: series mostly up to about 92 µM; nearly all actives have a fitted effect of over 50% in size)
# In short: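 PR-UAS-bla HEK293T cells, 3,000/well in 2% charcoal-stripped FBS medium, dosed with compounds plus R5020 agonist and incubated 16 h at 37C. Viability then measured in the same wells by CellTiter-Glo luminescence after 30 min at RT.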
# [12] = qHTS assay to identify small molecule agonists of the progesterone receptor (PR) signaling pathway - cell viability counter screen (AID 1346799); also: nearly all actives have a fitted effect of over 45% in size
# In short: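 Counter screen in the PR-UAS-bla HEK293T wells (2% charcoal-stripped FBS, 16 h compound exposure at 37 C) after the bla read. CellTiter-Glo added, 30 min at room temperature, luminescence read as cell viability.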
# [13] = qHTS assay to identify small molecule antagonists of the TGF-beta/Smad signaling pathway - cell viability counter screen (AID 1346824; active = well fitted curve in the direction sought with a large enough effect in the repeat runs; an effect the other way counts as inactive or inconclusive; also: nearly all actives have a fitted effect of over 50% in size)
# In short: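 SBE-bla HEK 293T cells, incubated overnight, then compound plus 0.25 ng/mL TGF-beta1 (stock added) for 5 hr at 37 C. Viability was read in the same wells by CellTiter-Glo luminescence after 30 min at room temperature.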
# [14] = qHTS assay to identify small molecule agonists of the TGF-beta/Smad signaling pathway (AID 1346859; active = well fitted activation curve with a large enough effect in the signal ratio in the repeat runs, not every such curve was filed as active; the % refers to the signal ratio; also: series mostly up to about 77 µM)
# In short: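 SBE-bla HEK293T cells plated overnight, then compound exposure for 5 h at 37 C. Beta-lactamase reporter read with LiveBLAzer B/G FRET substrate after 2 h at room temperature, fluorescence at 405 nm excitation, 460/530 nm emission.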
# [15] = biological target: Thyrotropin-releasing hormone receptor (Homo sapiens) (UniProt P34981); experiment: qHTS assay to identify small molecule agonists of the thyrotropin-releasing hormone receptor (TRHR) signaling pathway (AID 1346891); also: series mostly up to about 58 µM
# In short: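 HEK293 cells expressing TRHR plated 18 h at 37 C/5% CO2, calcium dye-loaded 2 h at 37 C, then compound added (agonist mode); kinetic calcium fluorescence read 3 min at 1 s intervals; 15 concentrations in triplicate.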
# [16] = biological target: Androgen receptor (Homo sapiens) (UniProt P10275); experiment: qHTS assay to identify small molecule agonists of the androgen receptor (AR) signaling pathway in the presence of an antagonist (AID 1259381); also: nearly all actives have a fitted effect of over 15% in size
# In short: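 Here, 15-concentration compound series were pin-transferred onto MDA-kb2 MMTV-luciferase cells already dosed with nilutamide (3.0uM final). After 16hr at 37C, ONE-Glo was added and luminescence read 30min later at room temperature.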
# [17] = biological target: Estrogen receptor (Homo sapiens) (UniProt P03372); experiment: qHTS assay to identify small molecule agonists of the estrogen receptor alpha (ER-alpha) signaling pathway in the presence of an antagonist (AID 1259383); also: top concentration of the series differs between compounds; nearly all actives have a fitted effect of over 15% in size
# In short: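 In VM7Luc4E2 cells, 4,000 per well, compounds at 15 concentrations were co-incubated 22hr at 37C with 10.0nM final ICI-182,780. Luminescence from the stably transfected 4×ERE-luciferase reporter was recorded 30min after ONE-Glo addition.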
# [18] = qHTS assay to identify small molecule agonists of the TGF-beta/Smad signaling pathway - cell viability counter screen (AID 1346829; active = well fitted curve in the direction sought with a large enough effect in the repeat runs; an effect the other way counts as inactive or inconclusive; also: top concentration of the series differs between compounds; nearly all actives have a fitted effect of over 45% in size)
# In short: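 Here the cytotoxicity of library compounds is measured in SBE-bla HEK 293T cells treated for 5 hr, using CellTiter-Glo added to wells already read for the beta-lactamase reporter.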
# [19] = biological target: Thyrotropin-releasing hormone receptor (Homo sapiens) (UniProt P34981); experiment: qHTS assay to identify small molecule antagonists of the thyrotropin-releasing hormone receptor (TRHR) signaling pathway (AID 1346877; active = well fitted inhibition curve with a large enough effect in the repeat runs, not every such curve was filed as active; also: series mostly up to about 51 µM)
# In short: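 In this cell-based calcium flux format, HEK293 cells expressing TRHR received test compound for 5 min before the agonist TRH (1 nM final). Dye loading lasted 2 h at 37 °C.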
# [20] = qHTS assay to identify small molecule antagonists of the sonic hedgehog signaling (Shh) pathway (AID 1259369); also: potency is read from the fitted curve at half-maximal effect; nearly all actives have a fitted effect of over 45% in size
# In short: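 Screening used 3T3Gli1-Luc cells at 2,000 per well, compounds delivered in DMSO, and conditioned medium as agonist stimulus; plates incubated 24hr at 37 C and 5% CO2 before a 30min luciferase step.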
# Sequence of Estrogen receptor beta (Homo sapiens) (Q92731 whole entry, looked up): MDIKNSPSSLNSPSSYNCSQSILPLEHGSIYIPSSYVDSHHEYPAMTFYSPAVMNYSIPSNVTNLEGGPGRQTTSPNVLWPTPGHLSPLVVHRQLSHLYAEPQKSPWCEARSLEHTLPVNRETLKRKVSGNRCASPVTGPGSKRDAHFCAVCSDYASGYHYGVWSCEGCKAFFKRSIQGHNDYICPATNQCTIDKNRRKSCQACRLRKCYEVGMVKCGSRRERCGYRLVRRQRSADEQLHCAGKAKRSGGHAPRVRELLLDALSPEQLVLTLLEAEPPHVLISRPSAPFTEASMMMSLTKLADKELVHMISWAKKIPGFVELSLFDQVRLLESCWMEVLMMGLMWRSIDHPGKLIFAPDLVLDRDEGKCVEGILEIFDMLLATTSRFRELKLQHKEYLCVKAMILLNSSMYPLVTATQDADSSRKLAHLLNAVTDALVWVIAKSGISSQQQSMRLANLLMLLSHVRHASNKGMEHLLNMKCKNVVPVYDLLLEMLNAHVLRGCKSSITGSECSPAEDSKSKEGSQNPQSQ
# Sequence of Progesterone receptor (Homo sapiens) (P06401 whole entry, looked up): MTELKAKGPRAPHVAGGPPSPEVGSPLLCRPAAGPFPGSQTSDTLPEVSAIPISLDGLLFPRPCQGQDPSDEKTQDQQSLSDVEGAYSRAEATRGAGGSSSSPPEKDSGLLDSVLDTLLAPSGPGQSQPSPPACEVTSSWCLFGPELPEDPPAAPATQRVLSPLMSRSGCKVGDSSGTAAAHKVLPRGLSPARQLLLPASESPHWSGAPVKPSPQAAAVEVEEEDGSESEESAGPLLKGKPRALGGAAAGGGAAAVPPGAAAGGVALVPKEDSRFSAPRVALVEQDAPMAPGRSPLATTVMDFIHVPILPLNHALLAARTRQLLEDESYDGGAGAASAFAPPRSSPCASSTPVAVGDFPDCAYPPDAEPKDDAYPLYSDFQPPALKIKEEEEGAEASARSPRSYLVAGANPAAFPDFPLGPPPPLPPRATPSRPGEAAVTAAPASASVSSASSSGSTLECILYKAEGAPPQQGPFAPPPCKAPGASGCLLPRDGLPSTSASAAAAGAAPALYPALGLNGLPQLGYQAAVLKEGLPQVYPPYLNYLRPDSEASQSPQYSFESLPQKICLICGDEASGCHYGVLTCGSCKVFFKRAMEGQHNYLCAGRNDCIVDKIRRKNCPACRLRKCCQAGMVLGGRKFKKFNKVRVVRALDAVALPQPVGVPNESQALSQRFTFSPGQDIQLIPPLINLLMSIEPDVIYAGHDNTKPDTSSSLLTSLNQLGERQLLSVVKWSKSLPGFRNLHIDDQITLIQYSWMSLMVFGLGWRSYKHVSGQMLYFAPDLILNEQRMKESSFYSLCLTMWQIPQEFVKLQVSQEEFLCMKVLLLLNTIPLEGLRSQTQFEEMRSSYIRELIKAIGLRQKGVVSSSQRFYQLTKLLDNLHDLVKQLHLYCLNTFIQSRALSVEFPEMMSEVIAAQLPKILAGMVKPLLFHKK
# Sequence of Thyrotropin receptor (Homo sapiens) (P16473 whole entry, looked up): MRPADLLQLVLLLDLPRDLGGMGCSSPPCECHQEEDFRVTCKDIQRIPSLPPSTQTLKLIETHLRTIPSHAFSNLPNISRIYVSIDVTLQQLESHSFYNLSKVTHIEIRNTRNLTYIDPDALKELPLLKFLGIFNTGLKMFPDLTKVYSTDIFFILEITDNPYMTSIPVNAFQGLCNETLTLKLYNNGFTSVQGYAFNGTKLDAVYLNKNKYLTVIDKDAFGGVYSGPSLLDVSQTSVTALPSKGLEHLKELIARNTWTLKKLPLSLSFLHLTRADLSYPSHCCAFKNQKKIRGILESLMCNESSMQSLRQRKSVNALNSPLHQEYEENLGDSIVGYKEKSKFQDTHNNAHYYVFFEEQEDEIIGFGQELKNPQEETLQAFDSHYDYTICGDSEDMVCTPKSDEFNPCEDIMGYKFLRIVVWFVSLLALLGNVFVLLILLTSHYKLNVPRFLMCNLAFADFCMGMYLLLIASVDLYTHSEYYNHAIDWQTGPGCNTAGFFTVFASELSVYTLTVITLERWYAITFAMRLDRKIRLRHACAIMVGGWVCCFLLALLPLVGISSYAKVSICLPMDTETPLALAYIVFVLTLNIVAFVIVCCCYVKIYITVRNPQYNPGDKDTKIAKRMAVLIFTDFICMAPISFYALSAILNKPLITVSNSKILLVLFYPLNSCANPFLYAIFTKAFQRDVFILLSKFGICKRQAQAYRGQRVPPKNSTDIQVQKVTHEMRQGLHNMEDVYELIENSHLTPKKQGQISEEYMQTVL
# Sequence of Androgen receptor (Homo sapiens) (P10275 whole entry, looked up): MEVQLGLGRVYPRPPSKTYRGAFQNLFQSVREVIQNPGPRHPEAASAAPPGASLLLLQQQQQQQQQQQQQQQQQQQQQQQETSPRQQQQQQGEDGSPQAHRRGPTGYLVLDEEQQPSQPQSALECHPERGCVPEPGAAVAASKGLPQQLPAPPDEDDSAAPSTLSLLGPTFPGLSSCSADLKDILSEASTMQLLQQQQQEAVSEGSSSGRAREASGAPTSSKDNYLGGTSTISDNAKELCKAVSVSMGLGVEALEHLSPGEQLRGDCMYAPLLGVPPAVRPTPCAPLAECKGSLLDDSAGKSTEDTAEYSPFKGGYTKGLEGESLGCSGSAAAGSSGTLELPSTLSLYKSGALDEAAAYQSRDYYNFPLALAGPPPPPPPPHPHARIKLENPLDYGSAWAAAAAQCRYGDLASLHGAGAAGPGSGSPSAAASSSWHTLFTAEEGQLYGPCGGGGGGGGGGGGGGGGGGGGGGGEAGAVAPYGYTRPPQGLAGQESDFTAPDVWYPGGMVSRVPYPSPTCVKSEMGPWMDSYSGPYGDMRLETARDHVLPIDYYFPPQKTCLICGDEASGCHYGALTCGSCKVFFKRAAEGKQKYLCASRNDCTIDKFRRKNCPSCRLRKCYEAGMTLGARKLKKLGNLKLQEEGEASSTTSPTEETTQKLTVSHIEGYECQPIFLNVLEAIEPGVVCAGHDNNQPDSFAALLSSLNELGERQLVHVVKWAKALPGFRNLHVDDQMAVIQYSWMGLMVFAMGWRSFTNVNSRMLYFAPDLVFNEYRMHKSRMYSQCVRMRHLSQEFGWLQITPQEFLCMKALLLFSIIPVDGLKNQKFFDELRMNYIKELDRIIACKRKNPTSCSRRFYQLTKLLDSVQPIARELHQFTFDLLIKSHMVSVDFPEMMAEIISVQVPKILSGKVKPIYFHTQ
# Sequence of Estrogen receptor (Homo sapiens) (P03372 whole entry, looked up): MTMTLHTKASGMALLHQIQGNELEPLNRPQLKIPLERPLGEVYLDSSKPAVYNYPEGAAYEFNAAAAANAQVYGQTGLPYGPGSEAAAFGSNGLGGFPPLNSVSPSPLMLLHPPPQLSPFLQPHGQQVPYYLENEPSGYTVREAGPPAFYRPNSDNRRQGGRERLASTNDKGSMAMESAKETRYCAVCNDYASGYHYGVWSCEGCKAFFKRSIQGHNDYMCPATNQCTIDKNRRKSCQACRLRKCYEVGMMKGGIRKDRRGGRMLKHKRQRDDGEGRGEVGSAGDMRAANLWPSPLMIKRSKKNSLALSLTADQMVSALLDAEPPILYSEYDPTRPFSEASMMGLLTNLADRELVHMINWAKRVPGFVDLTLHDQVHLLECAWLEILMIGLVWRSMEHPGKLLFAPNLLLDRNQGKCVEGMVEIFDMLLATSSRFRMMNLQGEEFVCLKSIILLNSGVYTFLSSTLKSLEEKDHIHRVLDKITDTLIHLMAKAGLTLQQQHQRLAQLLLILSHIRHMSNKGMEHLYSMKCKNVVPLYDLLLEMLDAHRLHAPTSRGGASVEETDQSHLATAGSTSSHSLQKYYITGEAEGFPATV
# Sequence of Thyrotropin-releasing hormone receptor (Homo sapiens) (P34981 whole entry, looked up): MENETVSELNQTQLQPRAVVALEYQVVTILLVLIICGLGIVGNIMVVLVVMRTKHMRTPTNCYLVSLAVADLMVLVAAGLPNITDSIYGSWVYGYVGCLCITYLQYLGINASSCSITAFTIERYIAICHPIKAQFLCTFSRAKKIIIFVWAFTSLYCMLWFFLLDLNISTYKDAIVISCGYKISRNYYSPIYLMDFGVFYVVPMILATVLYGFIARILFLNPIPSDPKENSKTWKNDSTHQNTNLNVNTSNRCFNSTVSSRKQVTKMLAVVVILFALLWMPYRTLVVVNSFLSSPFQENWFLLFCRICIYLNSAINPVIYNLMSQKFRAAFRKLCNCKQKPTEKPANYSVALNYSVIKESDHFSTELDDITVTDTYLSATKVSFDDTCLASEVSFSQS
Structure (SMILES),Potency [1],Potency [2],Potency [3],Potency [4],Potency [5],Potency [6],Potency [7],Potency [8],Potency [9],Potency [10],Potency [11],Potency [12],Potency [13],Potency [14],Potency [15],Potency [16],Potency [17],outcome [18],outcome [19],Potency [20]
Cc1ccc(N=Nc2c(O)c(C(=O)O)cc3ccccc23)c(S(=O)(=O)O)c1,inactive,inactive,23.6 µM (active),inactive,inactive,inactive,inactive,23.6 µM (active),inactive,inactive,inactive,inactive,inactive,inactive,inactive,,,,,
CCCn1cnc2c1c(=O)n(CCCCC(C)=O)c(=O)n2C,inactive,inactive,inactive,inactive,inactive,inactive,,inactive,inactive,inactive,inactive,inactive,inactive,inactive,inactive,inactive,inactive,inactive,inactive,
CCC(Cl)CCC(Cl)C(Cl)CC(Cl)C(Cl)C(Cl)CCl (configuration not stated),inactive,inactive,inactive,inactive,inactive,inactive,inactive,inactive,inactive,inactive,inactive,inactive,inactive,inactive,inactive,,,,inactive,
C[C@@H]1C[C@H]2O[C@@]3(O[C@@H]2C(C)(C)O)[C@H](O)[C@@]2(C)[C@@H]4CC[C@H]5C(C)(C)[C@@H](O[C@@H]6OC[C@@H](O)[C@H](O)[C@H]6O)CC[C@@]56C[C@@]46CC[C@]2(C)[C@@H]13,inactive,inactive,inactive,,inactive,inactive,inactive,inactive,inactive,,inactive,,inactive,inactive,inactive,inactive,,inactive,inactive,
C=C1C(=C/C=C2\CCC[C@]3(C)[C@@H]([C@H](C)/C=C/[C@@H](O)C4CC4)CC[C@@H]23)C[C@@H](O)C[C@@H]1O,,,,26.6 µM (active),,inactive,inactive,,inactive,11.9 µM (active),,,inactive,inactive,,inactive,inactive,,,0.0007 µM (active)
O=C(Nc1ccc(S(=O)(=O)N2CCOCC2)cc1)c1cc(Cl)ccc1NS(=O)(=O)c1ccc(Cl)s1,,,inactive,,,inactive,inactive,inactive,inactive,,inactive,inactive,inactive,inactive,inactive,,inactive,,inactive,26.6 µM (active)
Nc1ccc([N+](=O)[O-])c(C(F)(F)F)c1,inactive,inactive,inactive,inactive,inactive,inactive,inactive,,inactive,,inactive,,inactive,inactive,inactive,,inactive,inactive,inactive,

# Reference: PubChem BioAssay (Tox21)
